The record followed here is article PMC11006913.

Substitutions are numbered along the chain they refer to.

For the first assay, the target named is T1, SIX6 (Homo sapiens, UniProt O95475 114-200, L143M).
T1 sequence: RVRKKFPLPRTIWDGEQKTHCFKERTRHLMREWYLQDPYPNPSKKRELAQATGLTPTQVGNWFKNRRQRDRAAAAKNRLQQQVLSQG
The experiment in a line: PBM; 200 nM protein, PBS. The conditions noted are these: dsDNA, one strand shown.
In the case of CGGTATCA, the binding signal was 11 upbm affinity estimate (log intensity, higher = more binding, comparable within an allelic series).
For the sequence AGCGGGCC, the binding signal is 8.83 upbm affinity estimate (log intensity, higher = more binding, comparable within an allelic series).
On the same count and under the same terms, for GGCCCCGA the value was 8.93 upbm affinity estimate (log intensity, higher = more binding, comparable within an allelic series); for GGCGACCC, 9.09 upbm affinity estimate (log intensity, higher = more binding, comparable within an allelic series).
For AGGGCCCG, the binding signal was 8.93 upbm affinity estimate (log intensity, higher = more binding, comparable within an allelic series).
On the same count and under the same terms, under ACGGGCGG stands 8.96 upbm affinity estimate (log intensity, higher = more binding, comparable within an allelic series); under ATGATACC, 11.3 upbm affinity estimate (log intensity, higher = more binding, comparable within an allelic series); under TGATACCA, 11 upbm affinity estimate (log intensity, higher = more binding, comparable within an allelic series).
Still for that read-out and setting: for AGTATATC the value was 10.9 upbm affinity estimate (log intensity, higher = more binding, comparable within an allelic series); for GCCAGTCC, 8.89 upbm affinity estimate (log intensity, higher = more binding, comparable within an allelic series).
Same read-out and setting: under ATATCCCC stands 10.9 upbm affinity estimate (log intensity, higher = more binding, comparable within an allelic series); under CCAGTGCG, 8.99 upbm affinity estimate (log intensity, higher = more binding, comparable within an allelic series).
With GGCGCCCA, the binding signal was 8.75 upbm affinity estimate (log intensity, higher = more binding, comparable within an allelic series).
Same read-out and setting: for ACCGCGCC the value was 8.81 upbm affinity estimate (log intensity, higher = more binding, comparable within an allelic series); for GGCGGACC, 8.83 upbm affinity estimate (log intensity, higher = more binding, comparable within an allelic series).
Still for that read-out and setting: for CGCAACCG the value was 9.07 upbm affinity estimate (log intensity, higher = more binding, comparable within an allelic series); for AGCTCCGC, 9.08 upbm affinity estimate (log intensity, higher = more binding, comparable within an allelic series).
Same read-out and setting: under AGTGTATC stands 11 upbm affinity estimate (log intensity, higher = more binding, comparable within an allelic series); under GGCCGGAA, 9 upbm affinity estimate (log intensity, higher = more binding, comparable within an allelic series).
CGCAGCGC: the binding signal is 9.12 upbm affinity estimate (log intensity, higher = more binding, comparable within an allelic series).
For CCCCGCAG, the binding signal was 8.92 upbm affinity estimate (log intensity, higher = more binding, comparable within an allelic series).
The same measure, in the same setting: for CAGTGGCC the value was 8.95 upbm affinity estimate (log intensity, higher = more binding, comparable within an allelic series); for AGGTGGGC, 8.93 upbm affinity estimate (log intensity, higher = more binding, comparable within an allelic series); for AGCGGCGC, 8.98 upbm affinity estimate (log intensity, higher = more binding, comparable within an allelic series).
Same read-out and setting: under AAGATATC stands 11 upbm affinity estimate (log intensity, higher = more binding, comparable within an allelic series); under GTATCAAA, 11.2 upbm affinity estimate (log intensity, higher = more binding, comparable within an allelic series); under TGTATCAA, 11 upbm affinity estimate (log intensity, higher = more binding, comparable within an allelic series).
CCGCCAGC: the binding signal was 9.02 upbm affinity estimate (log intensity, higher = more binding, comparable within an allelic series).
The same measure, in the same setting: for GCGCTGCC the value was 8.76 upbm affinity estimate (log intensity, higher = more binding, comparable within an allelic series); for CGTATCAC, 11 upbm affinity estimate (log intensity, higher = more binding, comparable within an allelic series).
Still for that read-out and setting: under CATGATCA stands 10.4 upbm affinity estimate (log intensity, higher = more binding, comparable within an allelic series).
The same measure, in the same setting: under ATATACAC stands 10.9 upbm affinity estimate (log intensity, higher = more binding, comparable within an allelic series).
CAGTATCA: the binding signal is 10.7 upbm affinity estimate (log intensity, higher = more binding, comparable within an allelic series).
Still for that read-out and setting: for AGTATCAC the value was 11 upbm affinity estimate (log intensity, higher = more binding, comparable within an allelic series); for GCAGTGGC, 8.94 upbm affinity estimate (log intensity, higher = more binding, comparable within an allelic series); for GATGATAC, 11.1 upbm affinity estimate (log intensity, higher = more binding, comparable within an allelic series).
Still for that read-out and setting: for GCCGCGGC the value was 9.03 upbm affinity estimate (log intensity, higher = more binding, comparable within an allelic series); for GATATCAC, 11.1 upbm affinity estimate (log intensity, higher = more binding, comparable within an allelic series); for GTGTATCA, 11.2 upbm affinity estimate (log intensity, higher = more binding, comparable within an allelic series).
In the case of AGCGGTGG, the binding signal was 9.05 upbm affinity estimate (log intensity, higher = more binding, comparable within an allelic series).

The target of another assay is T2, SIX6 (Homo sapiens, UniProt O95475 114-200, L143I).
T2 sequence: T1 sequence with M30I
The experiment in a line: PBM; 200 nM protein, PBS. The conditions noted are these: dsDNA, one strand shown.
With CGGTATCA, the binding signal is 10.4 upbm affinity estimate (log intensity, higher = more binding, comparable within an allelic series).
The same measure, in the same setting: under AGCGGGCC stands 8.88 upbm affinity estimate (log intensity, higher = more binding, comparable within an allelic series); under GGCCCCGA, 8.91 upbm affinity estimate (log intensity, higher = more binding, comparable within an allelic series).
Same read-out and setting: for GGCGACCC the value was 8.97 upbm affinity estimate (log intensity, higher = more binding, comparable within an allelic series); for AGGGCCCG, 8.9 upbm affinity estimate (log intensity, higher = more binding, comparable within an allelic series); for ACGGGCGG, 8.91 upbm affinity estimate (log intensity, higher = more binding, comparable within an allelic series).
The same measure, in the same setting: under ATGATACC stands 10.6 upbm affinity estimate (log intensity, higher = more binding, comparable within an allelic series).
TGATACCA: the binding signal is 10.6 upbm affinity estimate (log intensity, higher = more binding, comparable within an allelic series).
Same read-out and setting: for AGTATATC the value was 10.3 upbm affinity estimate (log intensity, higher = more binding, comparable within an allelic series).
Same read-out and setting: for GCCAGTCC the value was 9.03 upbm affinity estimate (log intensity, higher = more binding, comparable within an allelic series); for ATATCCCC, 10.3 upbm affinity estimate (log intensity, higher = more binding, comparable within an allelic series); for CCAGTGCG, 9.05 upbm affinity estimate (log intensity, higher = more binding, comparable within an allelic series).
On the same count and under the same terms, under GGCGCCCA stands 8.8 upbm affinity estimate (log intensity, higher = more binding, comparable within an allelic series); under ACCGCGCC, 8.86 upbm affinity estimate (log intensity, higher = more binding, comparable within an allelic series).
GGCGGACC: the binding signal is 8.88 upbm affinity estimate (log intensity, higher = more binding, comparable within an allelic series).
On the same count and under the same terms, under CGCAACCG stands 9.2 upbm affinity estimate (log intensity, higher = more binding, comparable within an allelic series); under AGCTCCGC, 9.04 upbm affinity estimate (log intensity, higher = more binding, comparable within an allelic series).
With AGTGTATC, the binding signal was 10.4 upbm affinity estimate (log intensity, higher = more binding, comparable within an allelic series).
The same measure, in the same setting: under GGCCGGAA stands 8.95 upbm affinity estimate (log intensity, higher = more binding, comparable within an allelic series); under CGCAGCGC, 9.01 upbm affinity estimate (log intensity, higher = more binding, comparable within an allelic series); under CCCCGCAG, 8.95 upbm affinity estimate (log intensity, higher = more binding, comparable within an allelic series).
Still for that read-out and setting: for CAGTGGCC the value was 8.95 upbm affinity estimate (log intensity, higher = more binding, comparable within an allelic series); for AGGTGGGC, 8.92 upbm affinity estimate (log intensity, higher = more binding, comparable within an allelic series); for AGCGGCGC, 8.84 upbm affinity estimate (log intensity, higher = more binding, comparable within an allelic series).
On the same count and under the same terms, for AAGATATC the value was 10.3 upbm affinity estimate (log intensity, higher = more binding, comparable within an allelic series).
For GTATCAAA, the binding signal is 10.4 upbm affinity estimate (log intensity, higher = more binding, comparable within an allelic series).
Same read-out and setting: for TGTATCAA the value was 10.4 upbm affinity estimate (log intensity, higher = more binding, comparable within an allelic series).
The same measure, in the same setting: under CCGCCAGC stands 9.03 upbm affinity estimate (log intensity, higher = more binding, comparable within an allelic series).
On the same count and under the same terms, for GCGCTGCC the value was 8.77 upbm affinity estimate (log intensity, higher = more binding, comparable within an allelic series); for CGTATCAC, 10.4 upbm affinity estimate (log intensity, higher = more binding, comparable within an allelic series).
As to CATGATCA, the binding signal was 9.97 upbm affinity estimate (log intensity, higher = more binding, comparable within an allelic series).
On the same count and under the same terms, under ATATACAC stands 10.4 upbm affinity estimate (log intensity, higher = more binding, comparable within an allelic series); under CAGTATCA, 10.3 upbm affinity estimate (log intensity, higher = more binding, comparable within an allelic series).
The same measure, in the same setting: for AGTATCAC the value was 10.3 upbm affinity estimate (log intensity, higher = more binding, comparable within an allelic series); for GCAGTGGC, 8.96 upbm affinity estimate (log intensity, higher = more binding, comparable within an allelic series).
The same measure, in the same setting: for GATGATAC the value was 10.5 upbm affinity estimate (log intensity, higher = more binding, comparable within an allelic series).
With GCCGCGGC, the binding signal was 8.95 upbm affinity estimate (log intensity, higher = more binding, comparable within an allelic series).
As for GATATCAC, the binding signal is 10.3 upbm affinity estimate (log intensity, higher = more binding, comparable within an allelic series).
Same read-out and setting: for GTGTATCA the value was 10.5 upbm affinity estimate (log intensity, higher = more binding, comparable within an allelic series); for AGCGGTGG, 9 upbm affinity estimate (log intensity, higher = more binding, comparable within an allelic series).

Another assay deals with T3, SIX6 (Homo sapiens, UniProt O95475 114-200, T165G).
T3 sequence: T1 sequence with M30L, T52G
Briefly: PBM; 200 nM protein, PBS. The conditions noted are these: dsDNA, one strand shown.
With CGGTATCA, the binding signal is 11.5 upbm affinity estimate (log intensity, higher = more binding, comparable within an allelic series).
Same read-out and setting: under AGCGGGCC stands 8.84 upbm affinity estimate (log intensity, higher = more binding, comparable within an allelic series); under GGCCCCGA, 9.02 upbm affinity estimate (log intensity, higher = more binding, comparable within an allelic series).
Same read-out and setting: for GGCGACCC the value was 9.01 upbm affinity estimate (log intensity, higher = more binding, comparable within an allelic series); for AGGGCCCG, 8.99 upbm affinity estimate (log intensity, higher = more binding, comparable within an allelic series).
Same read-out and setting: under ACGGGCGG stands 9.03 upbm affinity estimate (log intensity, higher = more binding, comparable within an allelic series).
Turning to ATGATACC, the binding signal is 11.7 upbm affinity estimate (log intensity, higher = more binding, comparable within an allelic series).
On the same count and under the same terms, under TGATACCA stands 11.5 upbm affinity estimate (log intensity, higher = more binding, comparable within an allelic series); under AGTATATC, 10.9 upbm affinity estimate (log intensity, higher = more binding, comparable within an allelic series).
Take GCCAGTCC: the binding signal was 9 upbm affinity estimate (log intensity, higher = more binding, comparable within an allelic series).
On the same count and under the same terms, for ATATCCCC the value was 10.9 upbm affinity estimate (log intensity, higher = more binding, comparable within an allelic series); for CCAGTGCG, 9.12 upbm affinity estimate (log intensity, higher = more binding, comparable within an allelic series).
Still for that read-out and setting: under GGCGCCCA stands 8.82 upbm affinity estimate (log intensity, higher = more binding, comparable within an allelic series); under ACCGCGCC, 8.91 upbm affinity estimate (log intensity, higher = more binding, comparable within an allelic series); under GGCGGACC, 8.99 upbm affinity estimate (log intensity, higher = more binding, comparable within an allelic series).
The same measure, in the same setting: for CGCAACCG the value was 9.18 upbm affinity estimate (log intensity, higher = more binding, comparable within an allelic series).
Regarding AGCTCCGC, the binding signal was 9.04 upbm affinity estimate (log intensity, higher = more binding, comparable within an allelic series).
The same measure, in the same setting: under AGTGTATC stands 11.1 upbm affinity estimate (log intensity, higher = more binding, comparable within an allelic series); under GGCCGGAA, 8.98 upbm affinity estimate (log intensity, higher = more binding, comparable within an allelic series).
Same read-out and setting: for CGCAGCGC the value was 8.94 upbm affinity estimate (log intensity, higher = more binding, comparable within an allelic series).
